Assay outcomes from PubChem.
GCN5L2 inh: blocks human GCN5L2 histone acetyltransferase; GCN5L2 HAT assay, ThioGlo1 CoA-SH fluorescence; Potency, µM (titrated, usually from 58.9 µM), inactives show top-dose activity change, negative = inhibition, hits mostly inhibitors; Q92830; hit rate 0.21% among 390,000; also: % is scaled to controls: 0 for no effect and ±100 for the full control effect
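Free CoA generated was detected with ThioGlo1 (50uM) fluorescence at Ex340nm/Em540nm, read immediately and after 20 min at room temperature. Enzyme, 20 nM in HEPES pH 7.5 buffer, saw compounds 15 min before adding 75uM H3(1-25) peptide and 70uM acetyl-CoA.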
PKM2 activator: PKM2 (human) enzyme activation; purified PKM2, Kinase-Glo ATP luminescence, activation; response scale: 0% is enzyme alone, no compound; P14618; hit rate 0.34% among 260,000; AID 1631; Potency, µM (titrated, usually from 57.5 µM), without a hit: top-dose activation, actives largely listed as activators; also: % is scaled to controls: 0 for no effect and ±100 for the full control effect; nearly all actives have a fitted effect of over 55% in size
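ATP formation by purified human PK-M2, quantified via coupled luciferase luminescence after 1 h at room temperature with 0.1 mM ADP and 0.5 mM PEP final.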
GLS inh: glutaminase GLS (human) inhibition; O94925; GLS enzymatic activity, qHTS titration; Potency, µM (doses to about 45.5 µM), inactives show top-dose activity change, negative = inhibition, hits mostly inhibitors; hit rate 0.21% among 410,000; AID 624170; also: % is scaled to controls: 0 for no effect and ±100 for the full control effect
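Human kidney-isoform GLS in 45 mM KH2PO4 pH 8.2, 0.02% Tween-20, with compound, started with 1mM L-Glutamine (added stock). Glutamate oxidase/HRP/Amplex red coupled fluorescence read at start and after 30 min at RT.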
Mito fusion act: blocks mitochondrial division or promotes mitochondrial fusion. hit rate 0.23% among 320,000. AID 485298. Potency, µM (titrated, usually from 46.1 µM), for the others: at the highest dose growth rescue (activation), actives largely listed as activators. S. cerevisiae fusion-defective mutant growth rescue, CellTiterGlo 48 h; also: % of control where 0% means no effect; nearly all actives have a fitted effect of over 45% in size
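Growth-rescue viability read-out: after 48 h at the non-permissive 37C in glycerol/ethanol YPEG, yeast mitochondrial fusion mutants are measured by CellTiterGlo luminescence; compounds (23 nl pinned per well) restoring growth score as division inhibitors or fusion activators.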
VDR inh: inhibitors of human vitamin D receptor; P11473; VDR-SRC2-3 peptide fluorescence polarization, 2 h; Potency, µM, inactives show max response, negative = inhibition, actives largely listed as inhibitors; hit rate 0.93% among 400,000; AID 504847; also: % is scaled to controls: 0 for no effect and ±100 for the full control effect
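Compounds are added to VDR with labelled SRC2-3 coactivator peptide and held 2 h at room temperature. Inhibition of the VDR–peptide interaction is then read as a change in fluorescence polarization.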
PLK1 PBD inh: PLK1 (human) polo-box domain binding inhibition. P53350. Plk1 PBD binding of FITC phosphopeptide, fluorescence polarization. Potency, µM, for the others: max response, negative = inhibition, usual class: inhibitors. hit rate 2.8% among 360,000. AID 720504; also: series mostly up to about 57 µM; % is scaled to controls: 0 for no effect and ±100 for the full control effect; nearly all actives have a fitted effect of over 65% in size
Target sequence (P53350 whole entry, looked up, the tested form may be a part): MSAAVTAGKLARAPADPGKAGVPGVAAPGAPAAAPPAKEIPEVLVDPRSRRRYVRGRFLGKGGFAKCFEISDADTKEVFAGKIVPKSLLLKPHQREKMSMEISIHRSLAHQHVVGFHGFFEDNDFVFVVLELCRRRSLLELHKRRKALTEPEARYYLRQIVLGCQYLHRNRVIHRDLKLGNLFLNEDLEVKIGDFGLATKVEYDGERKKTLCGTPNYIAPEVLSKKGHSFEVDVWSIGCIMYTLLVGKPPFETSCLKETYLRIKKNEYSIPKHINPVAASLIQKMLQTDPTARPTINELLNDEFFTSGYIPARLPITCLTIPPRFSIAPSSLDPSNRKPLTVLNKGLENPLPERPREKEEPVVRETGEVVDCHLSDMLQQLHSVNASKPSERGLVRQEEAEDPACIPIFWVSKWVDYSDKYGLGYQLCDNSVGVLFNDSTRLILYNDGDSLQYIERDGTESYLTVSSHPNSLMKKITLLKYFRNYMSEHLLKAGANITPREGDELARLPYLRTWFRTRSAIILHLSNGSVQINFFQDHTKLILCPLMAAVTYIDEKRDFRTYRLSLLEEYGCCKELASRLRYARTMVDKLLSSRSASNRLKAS
Active calls of the source: *; ? = inconclusive; . = not tested or not shown; ! = a repeat was not active. An excerpt weighted towards active compounds, which were near 3.4% of everything screened. Calls follow the shape of the dose curve; as a rule, active = well fitted curve in the direction sought with a large enough effect; inconclusive = small, poorly fitted or top-dose-only effect, or another doubt; inactive = no such curve, though single readings can be large; an effect the other way counts as inactive or inconclusive. Potency is read from the fitted curve at half-maximal effect.

SMILES	GCN5L2 inh	PKM2 activator	GLS inh	Mito fusion act	VDR inh	PLK1 PBD inh
CN(C)CCN(Cc1ccccc1)C(c1cc2ccccc2o1)c1nnnn1C(C)(C)C (stereo unspecified)	.	.	16%	.	.	0%
CCN1C/C(=C/c2cccs2)c2nc3ccccc3c(C(=O)O)c2C1	-9%	-3%	-2%	-3%	15%	-29%
Cc1ccc(-c2ccc(/C=N\n3cnnc3)o2)c(Br)c1	-15%	-2%	-4%	-18%	8%	-17%
O=C(c1cc(Cl)ccc1Cl)N1CCc2ccccc21	-14%	-4%	-9%	6%	?	27µM*
Cc1ccccc1NC(=S)NCc1cccn1C	-1%	-5%	40%	-4%	8%	-2%
Nc1nc(-c2ccco2)cs1	-13%	6%	20%	3%	2%	-6%
CS(=O)(=O)c1ccc(NCCc2ccccn2)c([N+](=O)[O-])c1	2%	14µM*	6%	4%	-5%	-7%
O=C(CSc1nc(-c2ccccc2)cc(=O)[nH]1)N1CCc2ccccc21	-4%	-3%	?	-2%	?	3µM*
CCCOc1ccc(/C=C/c2c([N+](=O)[O-])c(=O)n(C)c(=O)n2C)cc1	-5%	2%	-10%	-2%	5%	-1%
CCOC(=O)c1cnc(SSc2ncc(C(=O)OCC)c(N)n2)nc1N	?	2%	20%	-2%	?	1.1µM*
COc1cc(S(=O)(=O)NCc2ccccn2)ccc1Cl	-3%	0%	?	-2%	?	24µM*
Cc1cccc(N2CSC3=C(C#N)C(c4ccc(C)o4)CC(=O)N3C2)c1 (stereo unspecified)	?	27%	.	8%	.	.
O=C1/C(=C\c2ccc(O)c(O)c2)N=C2CCCCCN12	-11%	17%	2.5µM*	1%	-3%	49%
Cc1ccc(S(=O)(=O)CCSc2nc(C)cc(C)c2C#N)cc1	-1%	25µM*	6%	9%	8%	1%
CCc1c(C)sc(NC(=O)Cn2nc(C(F)(F)F)c3c2CCCC3)c1C#N	-28%	0%	.	-7%	-11%	21µM*
CC(=O)c1ccc(NC(=O)c2ccc3nc(-c4ccco4)c(-c4ccco4)nc3c2)cc1	?	24%	14µM*	-1%	?	24µM*
CC1(NC(=O)NCCCCCCNC(=O)NC2(C)CCS(=O)(=O)C2)CCS(=O)(=O)C1 (stereo unspecified)	-1%	.	-19%	0%	6%	3%
OCc1ccccc1CNCc1ccccc1	-2%	15%	-1%	0%	-1%	-6%
CN(C)S(=O)(=O)c1ccc2nnn(O)c2c1	-4%	2%	?	2%	79µM*	11µM*
Nc1nc(-c2ccccc2Cl)cs1	.	.	0%	.	?	19µM*
CN1CCc2cccc3c2[C@H]1Cc1ccc(O)c(O)c1-3	-5%	?	?	3%	35µM*!	38µM*!
CCn1ncc(Br)c1C(=O)Nc1ccccc1OC	-12%	-3%	-6%	4%	-12%	21µM*
CCCCCOC(=O)c1ccc(Nc2nc(C(=O)OCC)nc3ccccc23)cc1	-9%	.	-7%	.	9%	.
CSc1nsc2nc(=O)c(/C=C3\C=Nc4ccccc43)c(N)n12	-2%	-11%	?	1%	-16%	?
CC(C)NC(=O)C1(C)CSCC(=O)N1Cc1ccco1 (stereo unspecified)	.	.	.	.	.	-1%
SMILES	GCN5L2 inh	PKM2 activator	GLS inh	Mito fusion act	VDR inh	PLK1 PBD inh
O=[N+]([O-])c1cc(Cc2ccccc2)cc(C=Nc2ccc(N3CCOCC3)cc2)c1O	-13%	-17%	?	0%	?	39%
Cn1cccc1C(=O)N1CCC2(CC1)CCN(c1ccc(-c3ccccc3)cc1)CC2	-11%	.	.	.	-4%	.
Cc1cc(C)cc(S(=O)(=O)c2cnc3ccccc3n2)c1	-6%	-6%	?	4%	40µM*	3.8µM*
CCCCc1ccc(CC(=O)Nc2cc(S(=O)(=O)N3CCOCC3)ccc2O)cc1	-14%	.	1%	-2%	?	15µM*
COC(=O)c1ccc(CSc2n[nH]c(=S)s2)o1	-28%	3%	-1%	-1%	-1%	?
COc1ccc(OC(C)C(=O)Nc2ccccc2F)cc1 (stereo unspecified)	0%	0%	-10%	0%	-7%	3%
COc1cc(/C=C/C(=O)OCC(=O)Nc2cc(S(=O)(=O)N3CCCCC3)ccc2C)ccc1O	-6%	-2%	?	2%	5%	-10%
O=C(O)c1ccc(Nc2nc(-c3ccccc3)nc3ccccc23)cc1	-7%	.	58%	19%	79µM*	19µM*
Cc1[nH]c(C)c(S(=O)(=O)Nc2cccc(Cl)c2C)c1C(=O)N1CCCCC1	-6%	-1%	19%	14%	?	30µM*
O=S(=O)(N/N=C/c1cccnc1)c1ccc(Cl)c(Cl)c1	-4%	1%	11%	-2%	?	13µM*
O=C(O)c1cc(N2C(=O)C=CC2=O)cc(N2C(=O)C=CC2=O)c1	.	.	?	.	?	2.7µM*
O=C(Cc1ccc(Cl)cc1)Nc1ccc(N2CCCC2)cc1	-4%	0%	-4%	-1%	22%	3%
O=C(O)C1CCCN1 (stereo unspecified)	-6%	.	.	.	-3%	.
O=C(O)CCN1C(=O)c2ccc(NC(=O)CSc3ccccc3)cc2C1=O	5%	5%	6%	2%	?	27µM*
COc1ccc(CCNC(=O)c2ccc3c(c2)N(Cc2ccc(F)cc2)CCS3)c(OC)c1	-15%	.	-4%	0%	-17%	-4%
Cc1ccccc1-c1n[nH]nc1C1=CC(=O)C[C@H](c2ccc(F)cc2)C1	.	.	7%	.	.	-24%
N#CC(c1ccc(Cl)cc1)c1c(Cl)cc(-n2ncc(=O)[nH]c2=O)cc1Cl (stereo unspecified)	?	.	3%	.	28µM*	.
O=c1c(-c2ccccc2)c1-c1ccccc1	-12%	1%	1%	-2%	45µM*	.
CCOc1cccc2cc(-c3nc4sc(C(=O)Nc5ccc(C)cc5)c(C)c4c(=O)[nH]3)c(=O)oc12	0%	.	-1%	.	5%	.
O=S1(=O)N=C(Nc2nncs2)c2ccccc21	-9%	-18%	1%	-2%	-24%	24µM*
O=S(=O)(NCc1cccnc1)c1cccn1-c1ncc(C(F)(F)F)cc1Cl	0%	22µM*	7%	-4%	16%	-10%
